Screening data from PubChem BioAssay.
HT1080 IDH1KD tx: kills HT-1080 cells with IDH1 knockdown; Potency, µM (doses to about 46.1 µM), for the others: at the top dose activity, negative = toxicity, hits mostly cytotoxic; HT-1080 IDH1 knockdown viability, ATP luminescence, 48 h; 360,000 compounds, 2% hits;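 further: potency means the concentration at half of the fitted maximal effect; 0% = DMSO wells and -100% = cell-free medium wells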
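Using the IDH1-knockdown HT-1080 line run in the same batch and compound series as the NT line, viability after 48 h at 37 °C was determined by CellTiter-Glo luminescence and expressed as % activity.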
TDP1 cell CPT: growth inhibition of DT40 Tdp1-/-;hTDP1 cells with camptothecin (screen for TDP1 inhibitors); chicken DT40 Tdp1-/-;hTDP1 cells + 20 nM CPT, ATP luminescence, 48 h; 420,000 compounds, 12% hits; Potency, µM (titrated, usually from 46.2 µM), for inactives: top-dose activity change, negative = growth inhibition, most hits filed as inhibitors; further: potency means the concentration at half of the fitted maximal effect; nearly all actives have a fitted effect of over 55% in size
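Chicken DT40 Tdp1-/- cells complemented with human TDP1, 400 cells/well, exposed to compounds plus 20 nM camptothecin for at least 48 h at 37 C; viability read as ATP content by CellTiter-Glo luminescence.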
HT1080-NT tox: kills 2HG-producing HT-1080-NT fibrosarcoma cells; HT-1080-NT fibrosarcoma viability, CellTiter-Glo ATP luminescence, 48 h; Potency, µM (top dose mostly 46.1 µM), inactives show top-dose activity, negative = less viability, most hits filed as cytotoxic; 360,000 compounds, 1.6% hits;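 further: NT is the 2HG producing partner of a matched IDH1 knockdown line; potency means the concentration at half of the fitted maximal effect; 0% = DMSO-treated cells and -100% = media-only wells without cells; nearly all actives have a fitted effect of over 55% in size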
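Toxicity toward the 2HG-producing NT line was scored as %Activity, normalised to DMSO and no-cell wells, from CellTiter-Glo luminescence after 48 hours' treatment.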
ELG1 repair inh: ELG1-dependent DNA repair inhibition; HEK293T ELG1-luciferase reporter, luminescence, 16 h; DNA damage induced by 5-fluorouridine; Potency, µM (top dose mostly 46.1 µM), for inactives: top-dose activity change, negative = inhibition, most hits filed as inhibitors; 330,000 compounds, 2.3% hits; further: potency means the concentration at half of the fitted maximal effect; nearly all actives have a fitted effect of over 55% in size
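Cells (2,000 per well) received 5-fluorouridine plus test compound or DMSO and were incubated 16 hr at 37 °C, 5% CO2. Luciferase activity was read by luminescence 30 min after ONE-Glo addition; signal suppression marked inhibition of damage-induced ELG1 function.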
IL-1B inflam inh: blocks inflammasome-driven IL-1 beta release; THP-1 LPS/ATP IL-1B secretion, AlphaLISA, 16 h; active compounds read low; activity change, % at 57.5 µM; 360,000 compounds, 4.7% hits; in the data active means activity change below about -50%; inconclusive means mostly about -30% to -49%
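Secreted IL-1B measured by AlphaLISA bead assay after 16 h compound exposure of THP-1 cells; compounds (final up to 57.5 uM) added 1 h before LPS (250 ng/mL) and ATP (1.25 mM) stimulation; lower signal means less secretion.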
DT40 TDP1 no CPT: qHTS for Inhibitors of human tyrosyl-DNA phosphodiesterase 1 (TDP1): qHTS in cells in absence of CPT. DT40 Tdp1-/- hTDP1 cells, no CPT, ATP luminescence, 48 h. Potency, µM (highest dose often 46.2 µM), without a hit: at the highest dose activity change, negative = growth inhibition, hits mostly inhibitors. 420,000 compounds, 15% hits. AID 686978, 2013; further: potency means the concentration at half of the fitted maximal effect; nearly all actives have a fitted effect of over 55% in size
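Readout: luminescence from CellTiter-Glo after 30 min in the dark at RT. Cells: DT40 Tdp1-/- with stable hTDP1, 400/well. Exposure: compounds alone, ≥48 hr, 37 °C.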
* = called active by the depositor; [ ] = remark or other dose. An excerpt weighted towards active compounds, which were near 19% of everything screened. Unless noted, the call rests on the fitted dose curve; in most records, active means well fitted curve in the direction sought with a large enough effect; inconclusive means small, poorly fitted or top-dose-only effect, or another doubt; inactive means no such curve, though single readings can be large; an effect the other way counts as inactive or inconclusive. Unless noted, on the % scale 0 is the no-effect control and ±100 the full control effect.

Screening COc1ccc(N2CCN(C(=O)CCCn3c(=O)[nH]c4cc(Cl)ccc4c3=O)CC2)cc1 returned HT1080 IDH1KD tx -9%, TDP1 cell CPT inconclusive, HT1080-NT tox -8%, ELG1 repair inh inconclusive, IL-1B inflam inh 7 and DT40 TDP1 no CPT inconclusive.
`O=[N+]([O-])c1ccc(N2CCOCC2)cc1NC(c1ccccc1)c1ccccc1` gave HT1080 IDH1KD tx 1%, TDP1 cell CPT 16µM*, HT1080-NT tox 2%, ELG1 repair inh 0%, IL-1B inflam inh -9 and DT40 TDP1 no CPT inconclusive.
`CCN(CC)S(=O)(=O)c1ccc2c(c1)N(CC(=O)NCCCN1CCN(c3cc(C)ccc3C)CC1)C(=O)CO2` gave TDP1 cell CPT 2.6µM* and DT40 TDP1 no CPT 4.6µM*.
For c1ccc(-c2c[nH]c3[n+]2CCCCC3)cc1 the results were HT1080 IDH1KD tx -5%[9.24 µM], TDP1 cell CPT -29%, HT1080-NT tox -1%, ELG1 repair inh -16%, IL-1B inflam inh 8 and DT40 TDP1 no CPT 9.2µM*.
O=C(c1ccccc1)C1CC1c1ccccc1 (stereo not given) was read as HT1080 IDH1KD tx 5%, TDP1 cell CPT inconclusive, HT1080-NT tox 0%, IL-1B inflam inh -30 and DT40 TDP1 no CPT inconclusive.
For C[C@H](CO)N1C[C@H](C)[C@@H](CN(C)C(=O)NC2CCCCC2)Oc2ccc(NC(=O)C3CCCCC3)cc2C1=O the results were HT1080 IDH1KD tx 8%, TDP1 cell CPT 13%, HT1080-NT tox 3%, ELG1 repair inh 5%, IL-1B inflam inh -4 and DT40 TDP1 no CPT -17%.
O=c1c2ccccc2c(=O)n(Cc2ccccc2)n1Cc1ccccc1 was read as HT1080 IDH1KD tx -4%, TDP1 cell CPT 6%, HT1080-NT tox 2%, ELG1 repair inh 1%, IL-1B inflam inh 0 and DT40 TDP1 no CPT -18%.
`CCc1nnc(NC(=O)c2nc(S(C)(=O)=O)ncc2Cl)s1` gave TDP1 cell CPT 5.8µM* and DT40 TDP1 no CPT 9.2µM*.
C=CC[C@H](CC(=O)NCCO)C(=O)NCCOC(=O)[C@@H](CC=C)Cc1ccc(F)cc1 was read as HT1080 IDH1KD tx 0%, TDP1 cell CPT -3%, HT1080-NT tox 10%, ELG1 repair inh 15%, IL-1B inflam inh -3 and DT40 TDP1 no CPT -12%.
`CCOC(=O)[C@]12CCCC=C1N(CCC1=CCCCC1)C(=O)[C@H](CC(=O)N1CCCC1)C2` gave HT1080 IDH1KD tx -27%, TDP1 cell CPT 2.1µM*, HT1080-NT tox -19%, IL-1B inflam inh 30 and DT40 TDP1 no CPT 2.3µM*.
Screening CC(=O)c1sc(N/N=C2\CC3CCC2(C)C3(C)C)nc1C (stereo not given) returned HT1080 IDH1KD tx inconclusive, TDP1 cell CPT -29%, HT1080-NT tox 23µM*, ELG1 repair inh 12%, IL-1B inflam inh 9 and DT40 TDP1 no CPT inconclusive.
Screening CCN(CC)c1ccc(C(=O)OCc2cc(=O)oc3cc(O)ccc23)cc1 returned HT1080 IDH1KD tx inconclusive, TDP1 cell CPT inconclusive, HT1080-NT tox inconclusive, ELG1 repair inh -6%, IL-1B inflam inh 54 and DT40 TDP1 no CPT 16µM*.
O=C1Nc2cc(C(F)(F)F)ccc2N2CCCCC12 (stereo not given) was read as HT1080 IDH1KD tx -21%, TDP1 cell CPT -3%, HT1080-NT tox -2%, ELG1 repair inh -6%, IL-1B inflam inh 37 and DT40 TDP1 no CPT inconclusive.
For O=C(CCCn1c(=O)c2cccn2c2cccnc21)NCc1cccc(Br)c1 the results were HT1080 IDH1KD tx 0%, TDP1 cell CPT inconclusive, HT1080-NT tox -26%, ELG1 repair inh -6%, IL-1B inflam inh -27 and DT40 TDP1 no CPT inconclusive.
`CCCCCCCCN1C(=O)[C@H](CC(=O)N2CCC(c3ccccc3)CC2)C[C@@]2(C(=O)OC)CCCCC=C12` gave HT1080 IDH1KD tx -13%, TDP1 cell CPT inconclusive, HT1080-NT tox -2%, IL-1B inflam inh -18 and DT40 TDP1 no CPT 18µM*.
Cc1oc2c(cc(NS(=O)(=O)c3ccc(C(C)C)cc3)c3ccccc32)c1C(=O)OCc1ccccc1 was read as TDP1 cell CPT 21µM* and DT40 TDP1 no CPT inconclusive.
Screening Cn1cc(-c2coc3c(C(=O)NCc4cccc(Cl)c4)cccc23)cn1 returned HT1080 IDH1KD tx -22%, TDP1 cell CPT inconclusive, HT1080-NT tox inconclusive, IL-1B inflam inh -68* and DT40 TDP1 no CPT 5.8µM*.
Screening CC(=O)Oc1ccccc1C(=O)N(C1CCCCC1)C1CCCCC1 returned HT1080 IDH1KD tx -30%, TDP1 cell CPT 23µM*, HT1080-NT tox -29%, ELG1 repair inh -11%, IL-1B inflam inh 0 and DT40 TDP1 no CPT 13µM*.
O=C(NCCCc1ccccc1)c1cc(COc2ccc(F)cc2Cl)on1 was read as HT1080 IDH1KD tx -7%, TDP1 cell CPT 21µM*, HT1080-NT tox -3%, ELG1 repair inh 2%, IL-1B inflam inh inconclusive and DT40 TDP1 no CPT inconclusive.
Screening CC(C)CC(CO)N1CCN(C(=O)c2ccc(Cl)cc2)CCC1=O (stereo not given) returned HT1080 IDH1KD tx 12%, TDP1 cell CPT 7%, HT1080-NT tox 20%, IL-1B inflam inh 3 and DT40 TDP1 no CPT 1%.
Cc1ccc(NC(=O)c2cc(-c3ccc(Br)s3)nc3ccccc23)cc1F was read as TDP1 cell CPT inconclusive and DT40 TDP1 no CPT -28%.
O=C(Oc1ccc(=O)[nH]n1)c1ccccc1 was read as HT1080 IDH1KD tx 12%, TDP1 cell CPT -17%, HT1080-NT tox -1%, IL-1B inflam inh 10 and DT40 TDP1 no CPT -3%.
Screening CC(=O)c1ccc(NC(=O)CCc2c(C)nc3c(c(C)nn3-c3ccc(C)cc3)c2C)cc1 returned TDP1 cell CPT inconclusive and DT40 TDP1 no CPT 7.3µM*.
For COc1ccc(C)cc1Nc1n[n+](-c2ccccc2)c(-c2c(Cl)cccc2Cl)s1 the results were HT1080 IDH1KD tx inconclusive, TDP1 cell CPT 21µM*, HT1080-NT tox inconclusive, ELG1 repair inh -15%, IL-1B inflam inh 0 and DT40 TDP1 no CPT 13µM*.
Cc1ccc(O)c(Cc2cc(C)cc(Cc3cc(C)ccc3O)c2O)c1 was read as HT1080 IDH1KD tx inconclusive, TDP1 cell CPT inconclusive, HT1080-NT tox -18%, IL-1B inflam inh -2 and DT40 TDP1 no CPT inconclusive.
Screening Cc1ccc(Nc2c(-c3ccco3)nc3ccccn23)cc1 returned HT1080 IDH1KD tx 2%, TDP1 cell CPT -14%, HT1080-NT tox -1%, ELG1 repair inh inconclusive, IL-1B inflam inh -15 and DT40 TDP1 no CPT inconclusive.
